Measured values as given in PubChem BioAssay.
Activity calls are given as the source filed them.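 Rule for the calls, unless noted: active = fluorescence slope higher than the sample average by over 3 SD (cut at about -0.22 in these data, passing the limit was not always enough); inactive = the rest.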

What was measured:
[1] = inhibitors of TNFa-induced NFkB p65 translocation, primary screen, imaging, HUVEC, MLSMR starter and 10KST1 sets (AID 438;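 active = inhibition above 20% together with a positive visual image hit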;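 note: compound added about 3h40 before a 20 min TNFalpha stimulation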;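 for inhibition: signal is the nuclear over cytoplasmic p65 intensity ratio per well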); details: HUVEC TNFa-induced p65 nuclear translocation; cell count: measured here: nuclei count (cytotoxicity indicator), at 2.08 µM; inhibition: at 2 µM, stronger effect = higher value, 0% TNFa-plus-vehicle, 100% no-TNFa wells
[2] = inhibitors of mutant huntingtin aggregation, primary screen, imaging, exon1htt(103Q)mCFP cells, high-content imaging (AID 483;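 active = visual image review flags a hit and inhibition of aggregation exceeds 20%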;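 note: compound exposure lasted 3 days before fixation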;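 for nuclei count: percent of the per-plate median nuclei count of sample wells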); details: exon1htt(103Q)mCFP cell line, aggregate imaging, at 2 µM; inhibition of aggregation: stronger effect = higher value; nuclei count: measured here: cell count, toxicity
[3] = inhibitors of E-selectin induction by TNFa, primary screen, imaging, HUVEC, immunofluorescence, MLSMR starter and 10KST1 sets (AID 487;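 active = visually confirmed hit in the image check and inhibition above 20%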;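 for inhibition: signal is fraction of cell area covered by stained E-selectin grains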;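 for nuclei count: 100% = median nuclei count of all wells on the same plate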); details: HUVEC TNFalpha-induced E-selectin immunofluorescence imaging, at 2 µM; inhibition: stronger effect = higher value; nuclei count: measured here: cell number, toxicity
[4] = target: Voltage-gated potassium channel subunit beta-2 (Rattus norvegicus) (UniProt P62483); test: KvBeta enzyme negative modulators, primary screen, biochemical, NADPH fluorescence (AID 622); details: recombinant KvBeta, 4-cyanobenzaldehyde reduction, at 10 µM, stronger effect = higher value;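 note: slope of raw intensity against log time taken from 70 to 1610 s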
Voltage-gated potassium channel subunit beta-2 (Rattus norvegicus), sequence (P62483 whole entry, looked up): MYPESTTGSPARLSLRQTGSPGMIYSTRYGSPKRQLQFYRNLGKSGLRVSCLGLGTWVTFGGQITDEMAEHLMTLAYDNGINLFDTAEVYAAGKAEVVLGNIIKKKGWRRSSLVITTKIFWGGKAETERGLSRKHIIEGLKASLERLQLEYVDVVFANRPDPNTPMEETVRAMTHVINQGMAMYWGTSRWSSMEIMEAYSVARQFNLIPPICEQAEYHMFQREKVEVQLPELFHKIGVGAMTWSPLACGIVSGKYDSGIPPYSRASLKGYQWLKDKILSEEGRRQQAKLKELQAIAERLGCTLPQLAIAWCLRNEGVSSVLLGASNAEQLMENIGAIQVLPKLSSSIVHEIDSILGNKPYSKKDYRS

[5] = target: Voltage-gated potassium channel subunit beta-2 (Rattus norvegicus) (UniProt P62483); test: KvBeta positive modulators, primary screen, biochemical, NADPH fluorescence (AID 623;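 active = NADPH fluorescence slope more negative than the mean of all samples by about 3 SD, 99.7% confidence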;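 note: fluorescence intensity change per second fitted from 20 to 320 s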); details: Recombinant KvBeta, NADPH fluorescence decrease slope, 10 min; at 10 µM; stronger effect = lower value
[6] = target: Alpha-2C adrenergic receptor (Homo sapiens) (UniProt P18825); test: modulators of alpha2C/GIRK thallium flux, primary screen, cell-based, HEK293 alpha2C/GIRK1/2 (AID 624;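 active = fluorescence slope after compound addition differing from the mean of all screened samples at 99.7% confidence, in either direction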;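 note: slope of fluorescence ratio to pre-addition baseline per second over 15 to 24 s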); details: thallium flux BTC fluorescence, at 10 µM, actives lie on both sides
Alpha-2C adrenergic receptor (Homo sapiens), sequence (P18825 whole entry, looked up): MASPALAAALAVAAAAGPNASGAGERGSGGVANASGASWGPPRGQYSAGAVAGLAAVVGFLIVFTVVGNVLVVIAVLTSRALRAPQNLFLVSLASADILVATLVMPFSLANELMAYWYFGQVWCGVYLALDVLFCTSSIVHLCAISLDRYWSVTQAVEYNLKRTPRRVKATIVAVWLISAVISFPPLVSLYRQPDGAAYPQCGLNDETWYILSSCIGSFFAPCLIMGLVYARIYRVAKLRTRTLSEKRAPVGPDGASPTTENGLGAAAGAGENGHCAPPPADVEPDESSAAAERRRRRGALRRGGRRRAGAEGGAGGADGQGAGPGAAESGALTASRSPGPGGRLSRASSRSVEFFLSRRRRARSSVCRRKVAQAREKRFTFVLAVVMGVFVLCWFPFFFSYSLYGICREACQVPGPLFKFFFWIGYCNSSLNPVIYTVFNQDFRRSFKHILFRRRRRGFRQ

[7] = inhibitors of Sendai virus-induced IRF3 signaling, primary screen, TLR/RLR signaling modifier project, cell-based, Sendai virus stimulus, luciferase, 10K MLSCN set (AID 602276;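 active = inhibition at or above 50% at 10 µM; inactive = inhibition below 50%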;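 note: firefly luciferase from ISG56 promoter only with Renilla not read in this screen; 0% = Sendai virus plus DMSO and 100% = medium plus DMSO without virus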); details: HEK293 RL24 IRF3 luciferase reporter, at 10 µM, stronger effect = higher value
[8] = inhibitors of poly I:C-induced TLR3 signaling, primary screen, cell-based, poly I:C stimulus, luciferase, 10K MLSCN set (AID 602277;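 active = inhibition of the reporter signal at or above 50%; inactive = inhibition below 50%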); details: HEK293-TLR3 RL24 IRF3 luciferase reporter, at 10 µM, stronger effect = higher value

Structure (SMILES)	cell count [1]	inhibition [1]	inhibition of aggregation [2]	nuclei count [2] [%]	inhibition [3]	nuclei count [3] [%]	fluorescence slope [4]	NADPH fluorescence slope [5]	slope [6]	inhibition [7]	inhibition [8]
CCCCc1cc2c(c(NC(C)=O)n1)c(=O)oc1ccccc12	620	-9.4% (inactive)	14.7% (inactive)	110	3.6% (inactive)	104	-0.509 (inactive)	-2.7e-05 (inactive)	0.00617 (inactive)	12.1% (inactive)	40.5% (inactive)
COc1ccccc1CC(=O)Nc1ccc(OC)c(OC)c1	330	-8.4% (inactive)	17.1% (inactive)	102	-157% (inactive)	118	-0.466 (inactive)	-5.5e-05 (inactive)	0.00704 (inactive)	14.5% (inactive)	21.7% (inactive)
C=CCSc1nnc(Cc2c(C)[nH]c3ccccc23)o1	800	3.5% (inactive)	20.5% (inactive)	92.7	-15.9% (inactive)	118	-0.427 (inactive)	-6e-05 (inactive)	0.00499 (inactive)	7.53% (inactive)	15% (inactive)
CN1CCN(S(=O)(=O)c2ccc(NC(=O)Nc3cccc(Cl)c3)cc2)CC1	468	0.3% (inactive)	-4.4% (inactive)	91.8	36.5% (inactive)	114	-0.614 (inactive)	-3e-05 (inactive)	0.00476 (inactive)	-1.37% (inactive)	-11.1% (inactive)
COC(=O)C1=C(C)Nc2ncnn2C1c1ccc(C)o1 (stereo not drawn)	620	4.7% (inactive)	-58.3% (inactive)	95.5	9.8% (inactive)	108	-0.581 (inactive)	-8.1e-06 (inactive)	0.0055 (inactive)	-15.9% (inactive)	-6.27% (inactive)
CC(=O)C1=C(C)OC(N)=C(C#N)C1c1ccncc1 (stereo not drawn)	322	3.7% (inactive)	-14.4% (inactive)	97.8	39.3% (inactive)	112	-0.616 (inactive)	-5.3e-05 (inactive)	0.004 (inactive)	12.5% (inactive)	16.8% (inactive)
Cn1nnnc1SCSc1nnnn1C	626	-16.6% (inactive)	4.1% (inactive)	56.1	-58% (inactive)	93.3	-0.585 (inactive)	-4.7e-05 (inactive)	0.00536 (inactive)	0.0465% (inactive)	-3.07% (inactive)
O=C1c2ccccc2C(=O)N1CCN1CCCCC1	528	0.3% (inactive)	-9.5% (inactive)	113	-58.5% (inactive)	117	-0.327 (inactive)	-5e-05 (inactive)	0.00644 (inactive)	-8.79% (inactive)	-2.11% (inactive)
